High-throughput results as filed in PubChem.
IL1B secr inh = inflammasome signaling inhibition, IL-1 beta readout | THP-1 LPS/ATP IL-1B secretion, AlphaLISA, 16 h; active compounds read low | activity change, % at 57.5 µM | 360,000 tested, 4.7% active | AID 743279; in the data active = activity change below about -50%; inconclusive = mostly about -30% to -49%
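Secreted IL-1B measured by AlphaLISA bead assay after 16 h compound exposure of THP-1 cells; compounds (final up to 57.5 uM) added 1 h before LPS (250 ng/mL) and ATP (1.25 mM) stimulation; lower signal means less secretion.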
HT1080NT lethal = kills 2HG-producing HT-1080-NT fibrosarcoma cells; Potency, µM (doses to about 46.1 µM), actives largely listed as cytotoxic; HT-1080-NT fibrosarcoma viability, CellTiter-Glo ATP luminescence, 48 h; AID 686970; 360,000 tested, 1.6% active;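 note: NT is the 2HG producing partner of a matched IDH1 knockdown line; nearly all actives have a fitted effect of over 55% in size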
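HT-1080-NT; 750 cells/well; 5% FBS RPMI; 48 h compound, 37 degrees C; CellTiter-Glo luminescence; curve fitting and curve-class assignment.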
HT1080 IDH1KD tx = toxicity to HT-1080 IDH1 knockdown cells (counter line) | Potency, µM (top dose mostly 46.1 µM), hits mostly cytotoxic | HT-1080 IDH1 knockdown viability, ATP luminescence, 48 h | 360,000 tested, 2% active
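CellTiter-Glo luminescence after 48 h compound exposure at 37 degrees C of IDH1-knockdown HT-1080 cells in 5% FBS RPMI. %Activity scaled between DMSO wells and cell-free media wells, with curves fitted and assigned curve classes.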
TDP1 cell noCPT = qHTS for Inhibitors of human tyrosyl-DNA phosphodiesterase 1 (TDP1): qHTS in cells in absence of CPT; 420,000 tested, 15% active; Potency, µM (top dose mostly 46.2 µM), most hits filed as inhibitors; DT40 Tdp1-/- hTDP1 cells, no CPT, ATP luminescence, 48 h; AID 686978, 2013; note: nearly all actives have a fitted effect of over 55% in size
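A cellular qHTS used chicken DT40 cells lacking endogenous Tdp1 but carrying stably transfected human TDP1. Compounds were applied without camptothecin, and cell growth kinetics were judged by ATP-dependent luminescence after ≥48 hr.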
ALOX12 inh = inhibitors of human 12S-lipoxygenase ALOX12 | Potency, µM (series often up to 108 µM), hits mostly inhibitors | purified 12hLO, xylenol orange hydroperoxide absorbance | 580,000 tested, 1.1% active | P18054
Target sequence (P18054 whole entry, looked up): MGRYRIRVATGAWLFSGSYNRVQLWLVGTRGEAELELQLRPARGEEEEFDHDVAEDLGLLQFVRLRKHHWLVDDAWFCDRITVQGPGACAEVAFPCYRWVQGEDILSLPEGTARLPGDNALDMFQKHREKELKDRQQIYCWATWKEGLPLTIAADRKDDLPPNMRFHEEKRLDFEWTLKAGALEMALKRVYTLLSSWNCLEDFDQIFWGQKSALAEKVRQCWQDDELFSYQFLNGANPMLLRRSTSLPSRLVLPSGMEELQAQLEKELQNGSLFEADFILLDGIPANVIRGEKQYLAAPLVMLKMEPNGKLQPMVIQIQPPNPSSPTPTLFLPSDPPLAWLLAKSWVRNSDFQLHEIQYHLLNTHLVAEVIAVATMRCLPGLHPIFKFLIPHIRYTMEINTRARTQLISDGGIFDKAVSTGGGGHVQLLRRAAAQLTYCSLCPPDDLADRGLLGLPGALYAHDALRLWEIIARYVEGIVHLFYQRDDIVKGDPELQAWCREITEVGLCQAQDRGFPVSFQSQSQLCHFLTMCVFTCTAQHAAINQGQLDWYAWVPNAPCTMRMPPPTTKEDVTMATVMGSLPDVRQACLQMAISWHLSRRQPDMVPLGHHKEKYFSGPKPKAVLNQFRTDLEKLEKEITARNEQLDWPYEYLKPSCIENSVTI
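Purified human 12hLO at 150 nM in 25 mM Hepes, 0.01% Triton X-100, pH 7.0, preincubated 15 min at room temperature with compound. Reaction started with 40 uM arachidonic acid, 30 min at room temperature. Hydroperoxide measured by Fe-xylenol orange, 573/405 nm absorbance ratio.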
DT40 TDP1 CPT = DT40-hTDP1 cell growth loss with CPT | chicken DT40 Tdp1-/-;hTDP1 cells + 20 nM CPT, ATP luminescence, 48 h | 420,000 tested, 12% active | Potency, µM (highest dose often 46.2 µM), most hits filed as inhibitors; note: nearly all actives have a fitted effect of over 55% in size
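Cell growth measured by CellTiter-Glo luminescence after a minimum 48 h, 37 C compound exposure with 20 nM CPT in Tdp1-knockout DT40 cells stably expressing hTDP1, seeded 400/well; qHTS titration format.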
Of the large screens only hits and unclear results are named; the others gave an inactive call. The sample as a whole holds a higher share of hits than the screen did. Unless noted, calls come from the whole dose curve; as a rule, active = well fitted curve in the direction sought with a large enough effect; inconclusive = small, poorly fitted or top-dose-only effect, or another doubt; inactive = no such curve, though single readings can be large; an effect the other way counts as inactive or inconclusive.

CC(C)CN1CCC(=O)N([C@H](CSc2ccc(Br)cc2)Cc2ccccc2)CC1	IL1B secr inh -53, TDP1 cell noCPT 18µM, DT40 TDP1 CPT 15µM
CC(C)CCNC(=O)c1onc(CSc2ccccc2)c1C(=O)NCCC(C)C	TDP1 cell noCPT inconclusive, DT40 TDP1 CPT 23.1µM
O=C(Nc1cccc(Br)c1)c1cc2ccc(O)cc2oc1=O	none (no result: IL1B secr inh, HT1080NT lethal, HT1080 IDH1KD tx, TDP1 cell noCPT, DT40 TDP1 CPT)
CNC(=O)c1cc(S(=O)(=O)NCc2ccncc2)ccc1OC	none
COCC(=O)Nc1nnc(COc2ccc(Cl)cc2)s1	none
NC(=O)c1c(NC(=O)c2cccs2)sc2c1CCCCCC2	IL1B secr inh -84, HT1080NT lethal inconclusive, TDP1 cell noCPT inconclusive, ALOX12 inh inconclusive, DT40 TDP1 CPT inconclusive
Clc1ccc(CNC2CCN(Cc3ccccc3)CC2)cc1	HT1080 IDH1KD tx inconclusive, TDP1 cell noCPT inconclusive, ALOX12 inh 8.9µM
Cn1c(=O)c2c(-c3ccccc3)n(-c3cccc(O)c3)cc2n(C)c1=O	TDP1 cell noCPT 9.2µM, DT40 TDP1 CPT 18µM
CCN1CCN(c2sc(S(C)(=O)=O)nc2S(=O)(=O)c2ccc(C)cc2)CC1	IL1B secr inh -85, TDP1 cell noCPT 15µM, DT40 TDP1 CPT inconclusive
CC(C)n1c(=S)[nH]c2c1c(=O)[nH]c(=O)n2C	ALOX12 inh 5µM
c1ccc(Cn2cc(Cn3ccnc3-c3cc4n(n3)CCNC4)cn2)cc1	none (no result: IL1B secr inh, HT1080NT lethal, HT1080 IDH1KD tx, TDP1 cell noCPT, DT40 TDP1 CPT)
CCOC(=O)c1cc(C(C)=O)n2ccccc12	none
CCCNC(=O)c1onc(CSc2cccc(OC)c2)c1C(=O)NCCC	none
S=C(NCc1ccc(Cl)cc1)NC1CCN(Cc2ccccc2)CC1	IL1B secr inh -92, HT1080NT lethal 23µM, HT1080 IDH1KD tx 21µM, TDP1 cell noCPT 16µM, ALOX12 inh inconclusive, DT40 TDP1 CPT 18µM
Cc1nnc(N/N=C/c2ccccc2O)n1N	HT1080 IDH1KD tx inconclusive
Cc1nc(N2CCN(Cc3nc4ccccc4[nH]3)CC2)c2oc3ccccc3c2n1	IL1B secr inh inconclusive, HT1080 IDH1KD tx inconclusive, TDP1 cell noCPT 18µM, DT40 TDP1 CPT inconclusive
Cn1c(CC(=O)Nc2ccccc2Cl)nnc1SCc1nc2ccccc2c(=O)[nH]1	none (no result: IL1B secr inh, HT1080NT lethal, HT1080 IDH1KD tx, TDP1 cell noCPT, DT40 TDP1 CPT)
CCC1NC(=O)c2cc3ccccc3cc2-n2c1nc1cc(C)cc(C)c1c2=O (configuration not stated)	TDP1 cell noCPT 4.1µM, DT40 TDP1 CPT 18µM
CCCCC[C@@H](C)N1C[C@H](COCc2ccccc2)Oc2cc(N3CC[C@H](N(C)C)C3)ccc2S1(=O)=O	IL1B secr inh -82, HT1080NT lethal 21µM, HT1080 IDH1KD tx 15µM, TDP1 cell noCPT 18µM, DT40 TDP1 CPT inconclusive
O=C(CN1CCCc2nc(C3CC3)ncc2C1=O)NCc1ccco1	none (no result: IL1B secr inh, HT1080NT lethal, HT1080 IDH1KD tx, TDP1 cell noCPT, DT40 TDP1 CPT)
O=C(Nc1nc2ccc(F)cc2s1)c1ccccn1	IL1B secr inh -95, HT1080NT lethal inconclusive, HT1080 IDH1KD tx 8.2µM, TDP1 cell noCPT 0.52µM, DT40 TDP1 CPT 0.65µM
Cc1sc2nc(C(C)C)nc(SCC(=O)NC3CC3)c2c1C	TDP1 cell noCPT 16.4µM, DT40 TDP1 CPT 16.4µM
CCOc1ccc2c(c1)cc(C(=O)Nc1ccc(OC)cc1)n2C	none (no result: IL1B secr inh, HT1080NT lethal, HT1080 IDH1KD tx, TDP1 cell noCPT, DT40 TDP1 CPT)
Cc1ccccc1C(=O)NC1(C(F)(F)F)N=C(c2ccccc2)N(Cc2ccccc2)C1=O (configuration not stated)	TDP1 cell noCPT 23.1µM, DT40 TDP1 CPT 23.1µM (no result: IL1B secr inh, HT1080NT lethal, HT1080 IDH1KD tx)
Cc1ccc(S(=O)(=O)N(C)[C@H]2C[C@H]3c4[nH]c5ccccc5c4CCN3C[C@H]2[C@H](C)O)cc1	TDP1 cell noCPT inconclusive, DT40 TDP1 CPT 20.6µM
CC(C)Cn1c(=O)c2ccccc2n2c(CCC(=O)N3CCN(c4ccccc4)CC3)nnc12	TDP1 cell noCPT 16µM, DT40 TDP1 CPT inconclusive (no result: IL1B secr inh, HT1080NT lethal, HT1080 IDH1KD tx)
O=C(c1ccc(Cl)c(S(=O)(=O)N2CCOCC2)c1)N(c1ccccn1)C1CCCCC1	TDP1 cell noCPT 16µM, DT40 TDP1 CPT inconclusive
